# LDHA inh – blocks human lactate dehydrogenase A; P00338; purified LDHA, NADH/diaphorase-resazurin fluorescence; stronger effect = lower value; activity change, % (values are at about 110 or 230 µM); hit rate 0.15% among 480,000; AID 1347041; in the data active = activity change below about -30%; inconclusive = mostly about -25% to -30%;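 note: plate controls were DMSO wells for no effect and wells without enzyme for full effect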
#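 LDH5 2 nM; NADH 0.06 mM, pyruvate 0.2 mM; 200 mM Tris pH 7.4, EDTA, Tween-20; 5 min RT. Detection: diaphorase 0.133 mg/mL + resazurin 37 µM, fluorescence ex540/em590 at 0 and 20 min; normalized to enzyme-free and DMSO wells.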
# D3 ag – agonists of human D3 dopamine receptor. P35462. D3R DiscoveRx beta-arrestin cells, luminescence, 90 min. max activation, %. hit rate 0.58% among 410,000. AID 652048; in the data active = max activation above about 30%; note: 0% is about no effect
#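 Agonist-mode cell screen: cells plated at 1500/well and incubated overnight at 37 °C, then exposed to library compounds for 90 min at 37 °C. Detection reagent was added for 30–60 min at room temperature, and luminescence was read.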
# D3 antag – antagonists of human D3 dopamine receptor | P35462 | D3R cells, DiscoveRx beta-arrestin luminescence, antagonist mode; stronger effect = lower value | max response, negative = inhibition, % | hit rate 2.5% among 360,000 | AID 652054; in the data active = max response below about -50%; inconclusive = no clear call, values can overlap the other calls; note: % is set by controls: 0 for no effect and ±100 for the full control effect
#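 Cells plated overnight at 1500 cells/well, then exposed to library compounds with dopamine controls for 90 minutes at 37 degrees C. DiscoveRx reagent added for 30–60 minutes at room temperature; luminescence read, quantitative HTS format.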
# PI4K2A block – inhibitors of human PI4K2A. purified PI4K2A, ADP-Glo luminescence, 1 h; stronger effect = lower value. activity change, negative = inhibition, % at 76.9 µM. hit rate 0.13% among 420,000. AID 1346378; in the data active = activity change below about -50%; inconclusive = mostly about -30% to -49%;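 note: -100% = wells without enzyme as full effect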
# Target sequence (Q9BTU6 whole entry, looked up): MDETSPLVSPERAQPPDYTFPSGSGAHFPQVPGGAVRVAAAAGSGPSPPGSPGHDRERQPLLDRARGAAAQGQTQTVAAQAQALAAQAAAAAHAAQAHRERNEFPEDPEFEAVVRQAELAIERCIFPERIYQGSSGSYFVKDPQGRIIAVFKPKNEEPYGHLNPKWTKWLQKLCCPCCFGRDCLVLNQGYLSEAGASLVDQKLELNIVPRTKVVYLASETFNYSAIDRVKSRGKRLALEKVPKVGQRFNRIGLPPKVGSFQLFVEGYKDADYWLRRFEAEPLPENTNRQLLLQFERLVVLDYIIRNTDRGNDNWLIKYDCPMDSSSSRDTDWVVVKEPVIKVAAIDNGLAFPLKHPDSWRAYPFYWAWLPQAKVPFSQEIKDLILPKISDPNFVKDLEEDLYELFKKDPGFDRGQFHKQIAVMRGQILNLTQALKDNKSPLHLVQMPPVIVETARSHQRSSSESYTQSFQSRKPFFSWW
#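 In this quantitative HTS, ADP production by PI4K2A was quantified luminescently after 1 h at ambient temperature; 100 microM adenosine served as plate-quality control.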
# PI5P4Ka inh – blocks human PI5P4K alpha kinase activity. max response, %. hit rate 1.2% among 330,000. PI5P4Kalpha enzyme, ADP-Glo luminescence, 60 min; stronger effect = lower value. P48426; active = max response of -50% or lower; inconclusive = between -30% and -50%; inactive = -30% or higher; note: value at the top dose of about 77 µM; % is set by controls: 0 for no effect and ±100 for the full control effect
#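 Compounds were pin-transferred onto PI5P4Kalpha and substrate in HEPES pH 7.4 buffer with EGTA, CHAPS and 5% DMSO. ATP (5 microM final) started the reaction, which ran 60 minutes at room temperature before ADP-Glo detection.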
# The depositor's hits bear a star; ? = inconclusive; nt = no result shown. Compounds with a hit are over-represented: about 3.3% of the library has one in this group of screens.
SMILES,LDHA inh,D3 ag,D3 antag,PI4K2A block,PI5P4Ka inh
COc1ccc(C(=O)O/N=C(\C)c2ccccc2)cc1,-1.9,-18.9,23.5,-95.1*,?
CC(C)Oc1ccc(C(=O)N/N=C/c2ccc(-c3ccc(S(=O)(=O)Nc4ncccn4)cc3)o2)cc1,-9.4,5.1,-54.5*,-8.2,?
Cc1cc(C)n(-c2ccc(C(=O)OCC(=O)NC3CCS(=O)(=O)C3)cc2)n1 (stereo not given),-30.4*,nt,nt,nt,nt
COC(=O)/C=C1\SC(=Nc2ccc(Cl)c(Cl)c2)NC1=O,-10.2,1.0,1.3,1.6,8.9
S=c1nc(-c2cc(Cl)cc(Cl)c2)[nH][nH]1,-15.8,-4.5,?,-7.6,?
CSc1cccc(CN2CCN(CCC(C)C)C(CCO)C2)c1 (stereo not given),-12.3,-13.2,-50.9*,-0.3,6.2
CC1CCN(CCC(=O)Nc2ccc(Br)cc2)CC1,-4.2,-36.4,-75.5*,-1.4,nt
O=C(N/N=C\C=C\c1ccc([N+](=O)[O-])o1)c1cccs1,-30.1*,-5.5,-25.0,0.9,?
O=C(CC(=O)NCCc1ccccc1)NCCc1ccccc1,-0.3,2.2,1.8,-2.6,3.6
COCCCNC(=O)/C(C#N)=C/c1c(C)[nH]c2ccccc12,4.6,nt,nt,nt,nt
S=c1nc(-c2cccc(Cl)c2)[nH][nH]1,-8.0,6.5,-55.4*,1.3,-8.0
Cc1ccccc1C(NC(=O)C1CCN(Cc2ccc(Oc3ccccc3)cc2)CC1)c1ccsc1 (stereo not given),-1.0,-13.7,-56.3*,-7.7,6.5
Cc1ccc(-c2cc(C(=O)OC(C)C(=O)NC3CCCC3)c3ccccc3n2)o1 (stereo not given),4.2,nt,nt,nt,nt
CC(C)CC(=O)Nc1ccc(N2CCN(S(C)(=O)=O)CC2)cc1,-5.9,0.7,5.0,1.6,1.3
Cc1cccc(C)c1NC(=O)CN(C)C(=O)c1ccc(-n2cncn2)c([N+](=O)[O-])c1,-1.5,1.1,-68.2*,0.8,0.8
COc1ccc(C(=O)Oc2cccc3cccnc23)cc1[N+](=O)[O-],11.2,-21.1,?,-10.3,-6.5
Cc1nonc1C(=O)N/N=C/c1ccc(O)c(O)c1,8.5,-3.9,-2.2,-62.4*,-17.2
O=C1C(Nc2cccc(O)c2)=C(N2CCCCC2)C(=O)c2ccccc21,34.1,-14.0,?,-23.5,nt
COc1ccc(/C=C(\C#N)c2nc3ccccc3o2)cc1,-11.0,nt,nt,nt,nt
CCOc1ccc(Nc2cc(C)nc(-n3nc(C)cc3C)n2)cc1,-1.6,0.6,-52.3*,4.3,3.4
CCOc1ccc(CCNC(=O)c2cc(C)nc3c2c(C)nn3-c2cccc(F)c2)cc1,-6.0,63.4*,nt,-1.9,nt
O=C1C2CCCN2C(=O)N1CCN1CCN(c2ccccc2)CC1 (stereo not given),-3.4,-41.8,-3.3,-4.5,-5.4
CC(C)c1cc(N)c(O)c(C(C)C)c1,-3.0,nt,nt,nt,nt
CC1OC(OC2C(Oc3c(-c4ccc(O)cc4)oc4cc(O)cc(O)c4c3=O)OC(COC3O[C@@H](C)[C@H](O)[C@@H](O)C3O)C(O)C2O)C(O)C(O)C1O (stereo not given in full),1.0,2.8,11.5,2.5,5.6
C/C(=N/Nc1ccnc2cc(Cl)ccc12)c1ccc(N)cc1,4.0,-56.0,?,-0.5,-5.1
SMILES,LDHA inh,D3 ag,D3 antag,PI4K2A block,PI5P4Ka inh
O=C(O)CCN1C(=O)CC(N2C(=O)/C(=C/c3ccc(Cl)cc3)SC2=S)C1=O (stereo not given),4.9,31.0*,0.0,-10.1,1.3
COc1cc(C(CCN2CCN(c3ccccc3)CC2)c2c(OC)cc(OC)c3c(C)cc(=O)oc23)cc(OC)c1OC (stereo not given),-6.0,-74.5,-120.5*,-4.3,0.9
O=C(NCc1ccccc1CN1CCCC1)c1ccc(S(=O)(=O)Nc2ccccc2)cc1,-6.5,-10.1,-58.6*,5.8,4.3
C=CCn1c(N)cc(=O)nc1SCC(=O)N1CCN(c2ccc(F)cc2)CC1,0.6,-8.1,-153.0*,-4.1,nt
Cc1onc(-c2ccccc2)c1C(=O)NCc1cccnc1,-10.4,1.8,-75.0*,-19.3,-0.5
COc1cc(SC)ccc1C(=O)OC(C(=O)c1ccccc1)c1ccccc1 (stereo not given),-33.3*,nt,nt,nt,nt
O=C(OCc1cc2ccccc2[nH]c1=O)c1ccccc1F,-25.0,nt,nt,nt,nt
O=[N+]([O-])c1ccc(/C=N\O)o1,nt,-3.3,nt,-2.3,nt
O=C(CCN1CCCC1)Nc1ccc(Br)cc1,-2.0,-3.5,-1.7,8.6,-3.6
CN(C)S(=O)(=O)c1cccc(NC(=S)NNC(=O)c2cc3ccccc3cc2O)c1,6.6,11.1,4.1,2.2,-60.4*
O=C(Nc1ccc(F)c(Cl)c1)Nc1nnc([C@H]2C[C@H](O)[C@@H](CO)O2)s1,-48.0*,-1.7,-10.0,-3.4,-5.9

# Screening data as filed in PubChem.
